WRN inhibitor: WRN helicase (human) inhibition; WRN helicase unwinding, fluorescent forked duplex, kinetic; Potency, µM (series often up to 114 µM), inactives show top-dose activity change, negative = inhibition, usual class: inhibitors; 0.46% of 360,000 active; Q14191; note: potency is the fitted concentration of half-maximal effect; % is set by controls: 0 for no effect and ±100 for the full control effect; nearly all actives have a fitted effect of over 55% in size
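Primary qHTS, 1536-well format. 20 nM WRN + compound, 15 min RT; start with 100 nM forked fluorophore/quencher duplex, 2 mM ATP (final); kinetic read ex 525/em 598 nm.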
Pol kappa inh-1: DNA polymerase kappa (human) inhibition; Q9UBT6; purified Pol kappa, fluorescent DNA synthesis assay, 10 min; Potency, µM (series often up to 107 µM), without a hit: at the highest dose activity, negative = inhibition, hits mostly inhibitors; 0.53% of 400,000 active; AID 588579; note: potency is the fitted concentration of half-maximal effect; % is set by controls: 0 for no effect and ±100 for the full control effect
Target sequence (Q9UBT6 whole entry, looked up): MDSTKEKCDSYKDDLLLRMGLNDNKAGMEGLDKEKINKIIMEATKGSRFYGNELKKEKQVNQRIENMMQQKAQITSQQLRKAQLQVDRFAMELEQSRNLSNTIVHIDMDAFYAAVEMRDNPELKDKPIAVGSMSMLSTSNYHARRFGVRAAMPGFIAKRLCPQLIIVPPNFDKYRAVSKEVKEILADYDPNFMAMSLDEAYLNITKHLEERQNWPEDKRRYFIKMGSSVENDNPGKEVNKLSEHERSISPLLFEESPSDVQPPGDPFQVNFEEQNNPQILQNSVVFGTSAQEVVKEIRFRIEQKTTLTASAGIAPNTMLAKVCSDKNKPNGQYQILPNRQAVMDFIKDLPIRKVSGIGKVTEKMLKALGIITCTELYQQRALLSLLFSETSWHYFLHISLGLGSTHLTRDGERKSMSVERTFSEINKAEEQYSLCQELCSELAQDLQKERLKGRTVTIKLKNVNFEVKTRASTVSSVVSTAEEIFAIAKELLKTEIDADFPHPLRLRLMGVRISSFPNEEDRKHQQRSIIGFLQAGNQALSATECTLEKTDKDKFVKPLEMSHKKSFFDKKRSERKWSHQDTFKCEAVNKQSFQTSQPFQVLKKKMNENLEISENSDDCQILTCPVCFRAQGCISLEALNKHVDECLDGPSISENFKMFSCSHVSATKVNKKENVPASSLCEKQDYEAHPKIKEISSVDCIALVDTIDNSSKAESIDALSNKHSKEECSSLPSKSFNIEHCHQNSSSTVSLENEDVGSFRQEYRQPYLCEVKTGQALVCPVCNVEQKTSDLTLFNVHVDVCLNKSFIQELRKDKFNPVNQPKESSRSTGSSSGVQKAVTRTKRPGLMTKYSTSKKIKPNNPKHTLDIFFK
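First, compounds were pin-transferred onto 10 nM Pol kappa. After 15 min at room temperature, substrate was added to 50 nM final. Fluorescence was then measured kinetically at 0 and 10 min.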
POLI inh: inhibitors of human DNA polymerase iota. Q9UNA4. Pol iota fluorescent replication assay, 10 min. Potency, µM (top dose mostly 115 µM), for the others: at the highest dose activity, negative = inhibition, actives largely listed as inhibitors. 1% of 390,000 active; note: potency is the fitted concentration of half-maximal effect
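Fluorescent replication assay read twice, at 0 min and 10 min after adding 50 nM (final) substrate. Enzyme (10 nM) and compounds were first incubated 15 min at room temperature; enzyme-free buffer wells were negative controls.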
Pol eta inh-1: blocks human DNA polymerase eta activity. AID 588591. Potency, µM (titrated, usually from 114 µM), without a hit: top-dose activity change, negative = inhibition, usual class: inhibitors. 1.2% of 390,000 active. recombinant Pol eta, fluorescent DNA replication assay; note: potency is the fitted concentration of half-maximal effect; % is set by controls: 0 for no effect and ±100 for the full control effect
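Pol eta at 10 nM preincubated with compounds 15 min at room temperature; reaction started with fluorescent substrate (50 nM final) and read kinetically at 0 and 10 min.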
Pol beta inh-1: DNA polymerase beta (human) inhibition; Potency, µM (titrated, usually from 114 µM), without a hit: top-dose activity change, negative = inhibition, usual class: inhibitors; 1.3% of 340,000 active; Pol beta primer extension/strand displacement, fluorescence kinetic; P06746; AID 485314; note: potency is the fitted concentration of half-maximal effect; % is set by controls: 0 for no effect and ±100 for the full control effect
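Enzyme-only controls used 10 nM Pol beta; buffer lacking enzyme served as negative control. Compound preincubated 15 min, then 50 nM substrate added; 0 and 10 min reads at room temperature.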
Pol beta inh-2: Validate hits inhibiting human DNA polymerase beta; shares compounds with Pol beta inh-1; Pol beta primer extension/strand displacement, fluorescence kinetic; Potency, µM, most hits filed as inhibitors; 87% of 250 active; AID 540280; calls by dose curve; note: potency is the fitted concentration of half-maximal effect
Klenow inh: inhibits Klenow fragment polymerase in counter-screen; Klenow exo- polymerase counter-screen, fluorescent DNA substrate; AID 540300; shares compounds with Pol beta inh-1; activity change, negative = inhibition, % at 57.1 µM; 250 tested, under 10 active
HIV RT counter: counter-screen for DNA polymerase beta inhibitors: HIV-1 RT inhibition | shares compounds with Pol beta inh-1 | HIV-1 RT polymerase activity, counter-screen | activity % (negative = inhibition, positive = activation), % at 57.1 µM | 250 tested, under 10 active
POLB inh gel: DNA polymerase beta inhibition, radiolabeled validation | shares compounds with Pol beta inh-1 | inhibition, % at 10 µM | radiolabeled primer extension gel assay, phosphorimager | 91% of 110 active;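 active = inhibition at 10 µM of 30% or more; inconclusive = no clear call, values can overlap the other calls; inactive = inhibition at 10 µM under 30%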
PGK validate: blocks T. brucei phosphoglycerate kinase; shares compounds with Pol kappa inh-1; TbPGK coupled GAPDH assay, Kinase-Glo luminescence; Potency, µM (titrated, usually from 57.5 µM), without a hit: top-dose activity change, negative = inhibition, most hits filed as inhibitors; 79% of 500 active; note: potency is the fitted concentration of half-maximal effect; % is set by controls: 0 for no effect and ±100 for the full control effect; nearly all actives have a fitted effect of over 65% in size
Pol iota confirm: Human Pol iota inhibitor confirmatory assay; shares compounds with Pol kappa inh-1; Pol iota primer extension, TAMRA/BHQ fluorescence; 77% of 1,500 active; Potency, µM, hits mostly inhibitors; AID 720496; note: potency is the fitted concentration of half-maximal effect
Pol kappa inh-2: confirmation of human DNA polymerase kappa inhibitors; shares compounds with Pol eta inh-1; Potency, µM, actives largely listed as inhibitors; 76% of 920 active; purified Pol-kappa, fluorescent strand-displacement substrate; note: potency is the fitted concentration of half-maximal effect
Pol eta inh-2: Pol eta (human) inhibition, cherry-pick confirmation; 64% of 2,600 active; Pol eta primer extension, TAMRA/BHQ fluorescence, 10 min; shares compounds with Pol eta inh-1; Potency, µM, usual class: inhibitors; note: potency is the fitted concentration of half-maximal effect
* = called active by the depositor; ? = inconclusive; · = no result shown; [ ] = remark or other dose. Sampled rows, rich in hits. Any-hit rate of the full collection: about 2.3%. Unless noted, calls come from the whole dose curve; as a rule, active = well fitted curve in the direction sought with a large enough effect; inconclusive = small, poorly fitted or top-dose-only effect, or another doubt; inactive = no such curve, though single readings can be large; an effect the other way counts as inactive or inconclusive.

SMILES | WRN inhibitor | Pol kappa inh-1 | POLI inh | Pol eta inh-1 | Pol beta inh-1 | Pol beta inh-2 | Klenow inh | HIV RT counter | Pol iota confirm | Pol eta inh-2 | others
CCCCCC(=O)N1CC2(CC(c3cccc(NC(=O)[C@@H]4CCC(=O)N4)c3)=NO2)C[C@@H]1C(N)=O (some centres undefined) | 6% | -14% | 5% | 1% | 21% | · | · | · | · | ·
CSc1nc(SCC(=O)O)c2sc3nc(-c4ccccc4)c4c(c3c2n1)CCC4 | ? | ? | ? | ? | 2.5µM* | 4* | ? | -3 | 15* | 67*
COc1ccc(N2CCN(C(=O)Cc3ccc(S(=O)(=O)N4CCOCC4)s3)CC2)cc1 | ? | 79µM* | 20µM* | 20µM* | 13µM* | 32* | -33 | 45 | 42* | 48* | POLB inh gel=83*
O=c1cc(-c2ccccc2)oc2cc(O)cc(O)c12 | 6% | -5% | 14% | 9% | · | · | · | · | · | ·
COc1cc(C(=S)N2CCN(c3ccccc3Cl)CC2)cc(O)c1O | ? | 71µM* | ? | 20µM* | 10µM* | 2.5* | -16 | -9 | · | 76*
Cc1cc(=O)oc2cc(OCc3ccc(C(=O)OCC(=O)NC4CCS(=O)(=O)C4)cc3)ccc12 (centres undefined) | -32% | 79µM* | 20µM* | 22µM* | 3.5µM* | 25* | -20 | -4 | 38* | 27* | POLB inh gel=75*
Cc1ccc(C(CCN(Cc2ccccc2)C(=O)c2ccco2)c2ccco2)cc1 (centres undefined) | ? | 50µM* | 20µM* | 18µM* | 10µM* | 16* | -8 | -9 | · | 85*
CC(C)Cn1c(N)c(C(=O)COC(=O)c2cc(-c3ccco3)nc3ccccc23)c(=O)n(C)c1=O | ? | ? | 25µM* | 18µM* | 14µM* | 11* | -7 | -16 | · | 48*
C=C(C)CCOC(=O)C(CC(=O)O)NCc1ccco1 (centres undefined) | -4%[11.6 µM] | ? | -7% | 11µM* | 8.9µM* | 35* | -7 | 10 | · | 27* | Pol kappa inh-2=19*
COc1ccccc1NC(=O)Cn1cncc1-c1ccc([N+](=O)[O-])cc1 | -4% | -2% | ? | -11% | 1% | · | · | · | · | ·
C=C1CC[C@H](O)C/C1=C/C=C1\CCC[C@]2(C)[C@@H]([C@H](C)CCCC(C)(C)O)CC[C@@H]12 | · | -3%[19.4 µM] | · | · | · | · | · | · | · | ·
O=C(Oc1ccc2c(c1)OCO2)c1cc2c(s1)CCC2 | ? | 20µM* | 5µM* | 4µM* | 10µM* | 16* | -31 | 30 | 19* | 67* | PGK validate=?
CCOC(=O)N1CCc2c(sc(NCc3cccc(F)c3)c2C(=O)Nc2ccc(OC)cc2OC)C1 | · | -10%[60.1 µM] | 60% | -17% | 2% | · | · | · | · | ·
Cc1nnc(N/N=C/c2ccccc2F)n1N | 2% | -4%[60.1 µM] | ? | -21% | 26% | · | · | · | · | ·
Cc1nc(C)c(C(=O)Nc2nc3c(C)cccc3s2)o1 | ? | 40µM* | ? | 25µM* | 18µM* | 32* | -5 | 5 | ? | 48*
O=Cc1cn(-c2ccccc2)nc1-c1cc2c(ccc3ccccc32)oc1=O | 0% | 3% | 4% | ? | 3% | · | · | · | · | ·
O=C1N[C@@H]2[C@H](CCCCC(=O)Oc3ccc([N+](=O)[O-])cc3)SC[C@H]2N1 | · | 9%[60.1 µM] | · | · | · | · | · | · | · | ·
CCCCc1cc(=O)oc2cc(C)c(CN3CCCC3)c(O)c12 | 50µM* | ? | 11µM* | 20µM* | 5µM* | 35* | 1 | 12 | · | 30*
CC(C)C(CCNC(=O)CN1C(=O)c2ccccc2C1=O)c1ccco1 (centres undefined) | 6% | 2% | 14% | -5% | 79% | · | · | · | · | ·
Cc1ccc(CNC(=O)c2ccc(-n3cccc3)cc2)cc1 | 40µM* | 22µM* | 14µM* | 13µM* | 6.3µM* | 8.9* | -27 | 21 | 19* | 30* | Pol kappa inh-2=19*
Cc1ccc2nc(/C(C#N)=C/c3ccc(-c4ccc(F)cc4F)o3)[nH]c2c1 | · | -22% | 76% | ? | ? | · | · | · | · | ·
COc1ccc(-n2ncc(C(=O)NCc3ccc4c(c3)OCO4)c2C2CCN(C(=O)OC(C)(C)C)CC2)cc1 | · | -14% | 1% | -20% | 2% | · | · | · | · | ·
COc1ccc(-c2nc3c(=O)n(C)c(=O)nc-3n(C)n2)cc1 | · | -19% | -149% | · | · | · | · | · | · | ·
CCn1c(SCC(=O)c2ccc(O)c(O)c2)nnc1-c1ccccc1OC | 20µM* | 20µM* | 10µM* | 1.4µM* | 10µM* | 8.9* | -10 | ? | ? | 30* | PGK validate=7.3µM*;Pol kappa inh-2=17*
Cc1ccc2nc(/C(C#N)=C/c3ccc(-c4cccc([N+](=O)[O-])c4)o3)[nH]c2c1 | ? | -31% | 10µM* | ? | 5µM* | 5.6* | -39 | 32 | ? | 76*
O=C(NC1CCC(O)CC1)c1cc(-c2ccco2)nc2ccccc12 (centres undefined) | ? | ? | 35µM* | 25µM* | 13µM* | 28* | -17 | 41 | 67* | 76* | POLB inh gel=84*
Cc1ccccc1CN1C(=O)C(O)(c2c[nH]c3ccccc23)c2cc(Cl)ccc21 (centres undefined) | · | 2% | ? | -24% | -7% | · | · | · | · | ·
O=C(NCc1ccccn1)C1CCN(S(=O)(=O)c2ccccc2)CC1 | -7% | 8% | -10% | -10% | 14% | · | · | · | · | ·
COC(=O)c1c(NC(=O)COC(=O)c2ccc(NC(=O)CC#N)cc2)sc2c1CCCCC2 | 56µM* | 50µM* | 14µM* | 28µM* | 8.9µM* | 6.3* | -21 | 16 | 24* | 30* | Pol kappa inh-2=17*
Oc1cc2c(c(Cl)c1O)CCNC[C@H]2c1ccccc1 | · | -13%[19.4 µM] | · | · | · | · | · | · | · | ·

High-throughput results: PubChem BioAssay, National Center for Advancing Translational Sciences (NCATS)
